# Results from PubChem BioAssay (NCATS).
# “And” between values parts separate entries of the source, which are not always exact repeats. Equal entries are not always repeated. Inconclusive results are not listed. More than one record can exist for a structure, and the calls need not agree. The source made the active and inactive calls. The call rests on the fitted dose curve; in most records, active means well fitted curve in the direction sought with a large enough effect; inconclusive means small, poorly fitted or top-dose-only effect, or another doubt; inactive means no such curve, though single readings can be large; an effect the other way counts as inactive or inconclusive.
# Assays:
# [1] = qHTS Screen of the MIPE 4.0 Collection Against Ewings Sarcoma (RDES) (AID 1259252); further: nearly all actives have a fitted effect of over 35% in size; further: potency means the concentration at half of the fitted maximal effect
# Summary of the method: (§1)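 Log-phase cells in RPMI with 5% FBS attached for 4 h, then received compounds as a titration for 48 h at 37C, 5% CO2. Viability was read by CellTiter-Glo luminescence and normalized to DMSO and no-cell wells.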
# [2] = qHTS Screen of the MIPE 4.0 Collection Against Ewings Sarcoma (TC71) (AID 1259253); further: nearly all actives have a fitted effect of over 40% in size; further: potency means the concentration at half of the fitted maximal effect
# Summary of the method: as §1
# [3] = qHTS Screen of the MIPE 4.0 Collection Against Ewings Sarcoma (EW8) (AID 1259255); further: nearly all actives have a fitted effect of over 35% in size; further: potency means the concentration at half of the fitted maximal effect
# Summary of the method: as §1
# [4] = qHTS Screen of the MIPE 4.0 Collection Against Ewings Sarcoma (TC32) (AID 1259256); further: nearly all actives have a fitted effect of over 45% in size; further: potency means the concentration at half of the fitted maximal effect
# Summary of the method: as §1
# [5] = Identifying Small Molecule Inhibitors of Pancreatic Cancer Stem Cells (A2780, Spheroid) (AID 1259357); conditions: Potency: A2780 spheroid viability; further: potency means the concentration at half of the fitted maximal effect;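 further: spheroids pre-formed over 14 days in stem cell medium on hydrogel; compound exposure lasted 48 h before the ATP luminescence read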
# Summary of the method: (§2)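 Adherent (2D) versus sphere (3D) formats; spheres generated 14 d in SCM beforehand. Compound transferred by pin tool after 4 h, 48 h incubation, CellTiter-Glo endpoint.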
# [6] = Identifying Small Molecule Inhibitors of Pancreatic Cancer Stem Cells (SN12C, Spheroid) (AID 1259360); conditions: Potency: SN12C spheroid viability; further: potency means the concentration at half of the fitted maximal effect
# Summary of the method: as §2
# [7] = P-glycoprotein substrates identified in KB-8-5-11 adenocarcinoma cell line, qHTS therapeutic library screen (AID 1346987); further: nearly all actives have a fitted effect of over 65% in size; further: potency means the concentration at half of the fitted maximal effect
# Summary of the method: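 In this qHTS, P-gp-rich KB-8-5-11 cells received library compounds across a concentration range. Viability was quantified by luminescence after 72 h at 37 degree C.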
# [8] = NS1 protein of Zika virus - qHTS assay to identify small molecule inhibitors in human HEK 293 cells (AID 1347053); further: nearly all actives have a fitted effect of over 55% in size; further: potency means the concentration at half of the fitted maximal effect
# Summary of the method: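 Readout was TR-FRET using paired anti-NS1 antibodies after 24 h infection of HEK 293 cells with ZIKV MR766 (MOI = 0.5). Compound preceded virus by 1 h; reduced signal reflects lower NS1 expression.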
# [9] = Identifying Small Molecule Inhibitors of Pancreatic Cancer Stem Cells (SN12C, Adherent) (AID 1259358);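 further: cell survival measured after 48 h of compound exposure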; further: potency means the concentration at half of the fitted maximal effect
# Summary of the method: (§3)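 Spheroids grown 14 days in stem cell media on hydrogel-coated nonadherent plates; 2D lines seeded directly. Compounds added after 4 h attachment, 48 h at 37C, 5% CO2; CellTiter-Glo luminescence normalized to DMSO (no inhibition) and no-cell wells (full inhibition).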
# [10] = P-glycoprotein substrates identified in KB-3-1 adenocarcinoma cell line, qHTS therapeutic library screen (AID 1346986);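 further: potency means the concentration at half of the fitted maximal effect; potency is for cytotoxicity meaning loss of cell viability; nearly all actives have a fitted effect of over 60% in size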
# Summary of the method: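 Viability by CellTiter-Glo after 72 h compound exposure at 37 degree C, 5% CO2. Cytotoxic call: curve class -1.1 to -2.4, maximum response >50%, AC50 < 10 uM, compared across KB-3-1 and P-gp-overexpressing KB-8-5-11.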
# [11] = Identifying Small Molecule Inhibitors of Pancreatic Cancer Stem Cells (A278, Adherent) (AID 1259361); further: nearly all actives have a fitted effect of over 35% in size
# Summary of the method: as §3
# [12] = Identifying Small Molecule Inhibitors of Pancreatic Cancer Stem Cells (Panc1, Adherent) (AID 1259362); conditions: Potency: viability; further: potency means the concentration at half of the fitted maximal effect
# Summary of the method: as §2
SMILES,Potency [1],Potency [2],Potency [3],Potency [4],Potency [5],Potency [6],Potency [7],Potency [8],Potency [9],Potency [10],IC50 (viability decrease) [11],Potency [12]
Cc1cnc(-c2cnc(NCCNc3ccc(C#N)cn3)nc2-c2ccc(Cl)cc2Cl)[nH]1,8330 nM (active),11800 nM (active),16600 nM (active),11800 nM (active),inactive,inactive,inactive,inactive,–,–,–,–
Cc1cc(Nc2cc(N3CCN(C)CC3)nc(Sc3ccc(NC(=O)C4CC4)cc3)n2)n[nH]1,3720 nM (active),6620 nM (active),296 nM (active),1180 nM (active),–,inactive,–,–,20900 nM (active),231 nM (active),–,–
CC(C)C[C@H](NC(=O)CNC(=O)c1cc(Cl)ccc1Cl)B(O)O,264 nM (active),332 nM (active),148 nM (active),469 nM (active),–,83.3 nM (active),–,418 nM (active),132 nM (active),–,16.6 nM (active),187 nM (active)
O=C(C=Cc1cccc(S(=O)(=O)Nc2ccccc2)c1)NO,2150 nM (active),2700 nM (active),1520 nM (active),1910 nM (active),–,–,10.8 µM (active),–,20900 nM (active),–,4690 nM (active),–
Cc1[nH]nc2ccc(-c3cncc(OC[C@@H](N)Cc4ccccc4)c3)cc12,2090 nM (active),1480 nM (active),833 nM (active),2960 nM (active),–,18700 nM (active),2.35 µM (active) and 1.16 µM (active),–,7430 nM (active),–,935 nM (active),4690 nM (active)
COc1ccc2c(c1)CC[C@@H](CN(C)CC(=O)O)[C@H]2c1ccccc1,2350 nM (active),3720 nM (active),2350 nM (active),2350 nM (active),–,inactive,1.66 µM (active) and inactive,–,inactive,–,–,–
Nc1cc(C(F)(F)F)c(-c2cc(N3CCOCC3)nc(N3CCOCC3)n2)cn1,372 nM (active),1050 nM (active),590 nM (active),264 nM (active),1480 nM (active),–,469 nM (active) and 1.16 µM (active),–,–,–,662 nM (active),1870 nM (active)
CCOc1cc2ncc(C#N)c(Nc3ccc(F)c(Cl)c3)c2cc1NC(=O)C=CCN(C)C,105 nM (active),132 nM (active),132 nM (active),132 nM (active),–,1480 nM (active),10.5 µM (active),–,–,–,20900 nM (active),18700 nM (active)
Cc1cn(-c2cc(NC(=O)c3ccc(C)c(Nc4nccc(-c5cccnc5)n4)c3)cc(C(F)(F)F)c2)cn1,inactive,inactive,inactive,inactive,–,inactive,–,–,inactive,–,–,–
COc1cc(OC2CCN(C)CC2)ccc1Nc1ncc2c(n1)n(C1CCCC1)c(=O)n2C,9350 nM (active),4690 nM (active),7430 nM (active),4690 nM (active),–,20900 nM (active),3.72 µM (active),–,16600 nM (active),–,–,2960 nM (active)
C[C@@H](Oc1cc(-n2cnc3ccc(CN4CCN(C)CC4)cc32)sc1C(N)=O)c1ccccc1C(F)(F)F,93.5 nM (active),74.3 nM (active),74.3 nM (active),74.3 nM (active),inactive,–,–,–,–,–,18.7 nM (active),3.7 nM (active)
CN1CCN(c2ccc3nc(-c4c(N)c5c(F)cccc5[nH]c4=O)[nH]c3c2)CC1,14800 nM (active),11800 nM (active),5900 nM (active),14800 nM (active),–,6620 nM (active),2.64 µM (active) and 8.2 µM (active),–,–,5170 nM (active),3320 nM (active),33200 nM (active)
CCN1CCN(CC(=O)Nc2ccc(-c3cccc4c(=O)cc(N5CCOCC5)oc34)c3sc4ccccc4c23)CC1,8330 nM (active),6620 nM (active),16600 nM (active),1320 nM (active),–,14800 nM (active),2.96 µM (active),inactive,–,1880 nM (active),4180 nM (active),23500 nM (active)
O=C(O)[C@H](Cc1c[nH]c2ccccc12)N1C(=O)c2ccccc2C1=O,inactive,inactive,inactive,inactive,–,inactive,inactive,inactive,inactive,–,–,inactive
CC(=O)Nc1sc2c(c1-c1nc3ccccc3s1)CNC2,16600 nM (active),14800 nM (active),16600 nM (active),13200 nM (active),–,–,16.6 µM (active) and 13 µM (active),inactive,inactive,–,–,–
O=C(O)c1ccc2cc(-c3ccc(O)c(C45CC6CC(CC(C6)C4)C5)c3)ccc2c1,1320 nM (active),590 nM (active),1660 nM (active),372 nM (active),–,–,–,–,2640 nM (active),–,935 nM (active),–
